Hits are enriched below; roughly 3.1% of the tested compounds scored in any of these assays.
ERAP1 inh: inhibitors of human ERAP1 aminopeptidase. inhibition, % at 10.7 µM. hit rate 0.15% among 340,000. recombinant ERAP1, Leu-AMC fluorescence, 60 min;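 active means mean replicate inhibition of at least 30%, or all replicates individually reaching that 30% level; inactive means mean below 30% and not every replicate reaching it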;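 further: 0% = neutral control wells and 100% = L-leucinethiol positive control wells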
FGF22 binding: binders of recombinant human FGF22 by thermal shift. SYPRO orange fluorescence; percent of sucrose octasulfate shift, DMSO zero. activity (Tm shift, normalised), % at 9.99 µM. hit rate 1.5% among 340,000. AID 651658;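 active means mean Tm shift, scaled 0 neutral to 100 positive control, at about 1.3% or above, every replicate too, limit read from the data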
Target sequence (Q9HCT0 whole entry, looked up): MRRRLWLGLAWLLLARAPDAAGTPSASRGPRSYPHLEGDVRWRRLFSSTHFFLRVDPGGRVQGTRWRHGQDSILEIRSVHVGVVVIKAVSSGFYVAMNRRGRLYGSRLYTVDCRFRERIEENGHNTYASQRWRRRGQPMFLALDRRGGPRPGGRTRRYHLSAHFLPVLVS
Casp6 inh: inhibitors of human caspase-6. P55212. hit rate 0.53% among 350,000. inhibition, % at 12.5 µM. purified caspase-6, Z-VEID-R110 cleavage fluorescence;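 active means mean inhibition across replicates at least about 35%, with every replicate also reaching that limit, limit read from the data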;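 further: 0% = median of neutral control wells and 100% = no fluorescence left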
Target sequence (P55212 24-179 limits assumed): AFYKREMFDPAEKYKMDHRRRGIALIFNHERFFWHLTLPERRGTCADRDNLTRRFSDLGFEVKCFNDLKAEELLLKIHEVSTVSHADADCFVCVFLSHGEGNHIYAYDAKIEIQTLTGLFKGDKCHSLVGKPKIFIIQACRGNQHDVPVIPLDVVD
Target sequence (P55212 194-293 limits assumed): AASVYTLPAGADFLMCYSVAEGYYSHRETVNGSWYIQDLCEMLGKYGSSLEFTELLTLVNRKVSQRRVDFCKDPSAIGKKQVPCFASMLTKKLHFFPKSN
SIRT5 block: inhibitors of human sirtuin-5 desuccinylase; Purified SirT5, succinyl-peptide AMC, trypsin-coupled fluorescence; inhibition, % at 15 µM; hit rate 1.1% among 330,000; in the data active means inhibition above about 15%
Active calls of the source: *; · = no result shown.

SMILES | ERAP1 inh | FGF22 binding | Casp6 inh | SIRT5 block
CCCCOc1ccc(C(=O)OCC(=O)N2CCOCC2)cc1 | 1 | 0 | 61* | 0
C[C@H](CO)N1C[C@H](C)[C@@H](CN(C)S(=O)(=O)c2ccccc2)Oc2ncc(C#CC3CCCCC3)cc2C1=O | 0 | -1 | 0 | 15
CC1C(=O)N(Cc2cn(CCC3OCCCO3)nn2)CCS(=O)(=O)N1Cc1ccc(-c2ccccc2)cc1 (stereo not given) | -3 | 0 | 1 | 0
CCC(CO)NCC#Cc1ccccc1 (stereo not given) | -2 | 44* | -5 | -7
COCC(=O)Nc1ccc2c(c1)[C@@H]1C[C@@H](CC(=O)NCc3ccccc3OC)O[C@@H](CO)[C@@H]1O2 | -3 | 0 | -5 | 19*
O=C(Nc1cccc(F)c1)N1CC(=O)N2[C@H](CO)[C@@H](c3ccc(-c4ccc(F)cc4)cc3)[C@H]2C1 | 0 | · | 1 | 1
Cc1cc(=O)oc2c(CN3CCCCC3)c(O)ccc12 | 46* | 0 | 2 | -127
COc1cc(C2C(C#N)=C(N)Oc3n[nH]c(-c4cccnc4)c32)ccc1OCC(N)=O (stereo not given) | -2 | 0 | -1 | -1
CCn1c(C)c(C)c2cc(C(=O)NCCN3CCOCC3)ccc21 | 1 | 0 | -14 | 0
C[C@H]1CN([C@@H](C)CO)C(=O)c2cccc(NC(=O)c3ccncc3)c2O[C@@H]1CN(C)Cc1ccc(C(F)(F)F)cc1 | -1 | 17* | 4 | 0
CN(C)Cc1cn(CC[C@H]2CC[C@@H](NC(=O)Nc3ccccc3F)[C@@H](CO)O2)nn1 | 2 | 0 | 2 | 18*
C[C@@H]1CN([C@@H](C)CO)C(=O)c2cc(-c3ccncc3)cnc2O[C@H]1CN(C)C(=O)NC1CCCC1 | -1 | 0 | -6 | -3
Cc1ccc(-c2ccc(CN3C(C(C)C)C(=O)N(Cc4cn(CCC5OCCO5)nn4)CCS3(=O)=O)cc2)c(C)c1 (stereo not given) | · | 0 | 1 | 26*
CN1CCN(C(=O)C[C@H]2CC[C@H](NC(=O)Cc3ccccn3)[C@@H](CO)O2)CC1 | -2 | 0 | -2 | 0
CN(C)CCCOc1ccc(-c2ccc3nncn3c2)cn1 | 1 | 0 | -9 | ·
CCOc1ccc(C(CC(=O)O)NC(=O)c2sc3ccccc3c2Cl)cc1 (stereo not given) | 0 | 43 | -1 | 6
CCOc1ccc(/C=N/Nc2nc(N3CCCC3)nc(N3CCCC3)n2)cc1OC | 0 | 0 | -2 | 1
Cc1[nH]c2ccccc2c1C(=O)NS(=O)(=O)Nc1ccccc1 | -4 | 43* | 4 | 1
C[C@@H]1CN([C@H](C)CO)C(=O)c2cc(-c3ccccc3)cnc2O[C@@H]1CN(C)C(=O)c1cccnc1 | 0 | 0 | -1 | 16*
COc1cccc(OCCOc2ccc(/C=C3\C(=N)N4N=C(S(C)(=O)=O)SC4=NC3=O)cc2OC)c1 | 1 | 0 | 8 | -4
CC(Oc1ccccc1)C(=O)Nc1nnc(C2CCCCC2)s1 (stereo not given) | -1 | 0 | 2 | 22*
COC(=O)c1ccc(-c2noc(CN(C)CCC3CCCCO3)n2)cc1 (stereo not given) | 4 | 43* | -1 | -4
CC(C)C(=O)N=C1SC2CS(=O)(=O)CC2N1Cc1ccccc1 (stereo not given) | -3 | 43* | 1 | 1
CC(C)CC#Cc1ccc2c(c1)O[C@@H](CN(C)S(=O)(=O)c1cccc(F)c1)[C@H](C)CN([C@H](C)CO)S2(=O)=O | -1 | 0 | 2 | 19*
COc1ccc(NC(=O)[C@H](C)NC(N)=O)cc1S(=O)(=O)Nc1cc(C)ccc1Br | 3 | 0 | -2 | 16*
SMILES | ERAP1 inh | FGF22 binding | Casp6 inh | SIRT5 block
CC(C)Cc1ccc(CN2C(C)C(=O)N(Cc3cn(Cc4ccco4)nn3)CCS2(=O)=O)cc1 (stereo not given) | 0 | 0 | 46* | 1
O=C(C[C@H]1C=C[C@@H](NC(=O)c2cccc(F)c2)[C@H](CO)O1)Nc1nccs1 | 5 | 0 | 1 | 1
COc1ccc(N/C(N)=N/c2nc(C)cc(=O)[nH]2)cc1 | -1 | 0 | -1 | 1
Nc1c(C(=O)N/N=C/c2cccnc2)oc2nc(-c3ccco3)cc(-c3ccco3)c12 | 4 | 0 | 89* | -3
C[C@@H]1CN([C@H](C)CO)S(=O)(=O)c2ccc(C#CC3CCCC3)cc2O[C@@H]1CN(C)C(=O)Cc1ccccc1 | -3 | 0 | -1 | 3
CCC(=O)N(C)C[C@@H]1Oc2ncc(-c3ccc(C)cc3)cc2C(=O)N([C@@H](C)CO)C[C@H]1C | 3 | 0 | -1 | 2
C[C@@H]1CN([C@H](C)CO)C(=O)Cc2cc(NS(=O)(=O)c3ccccc3)ccc2O[C@H]1CN(C)Cc1ccc(Cl)c(Cl)c1 | 2 | 0 | -4 | 18*
Cc1ccc(NC(=O)C2CCCN2C(=O)NC2CCCCC2)cc1F (stereo not given) | 3 | 43* | 3 | ·
O=C(/C=C/c1ccccc1)NCC(=O)N/N=C/c1ccccc1[N+](=O)[O-] | -2 | 43* | -3 | 2
Clc1ccc(Cn2cnc3ccccc32)cc1 | 0 | 43* | -3 | 0
CCOc1cccc(C=NNc2ccc(S(=O)(=O)Nc3ccccc3C(=O)O)cc2[N+](=O)[O-])c1O | -33 | 0 | 7 | 8
CCNC(=O)C[C@H]1CC[C@H](NC(=O)C2CCC2)[C@@H](CO)O1 | -1 | 0 | 2 | -3
COc1ccccc1-n1c(CNC(=O)c2ccc(S(=O)(=O)N3CCCCC3)cc2)n[nH]c1=S | -1 | 0 | 40* | -6
COc1ccc(C)cc1NC(=S)NNC(=O)c1c(Br)cnn1C | 0 | 44* | -1 | 1
COC(=O)c1ccc(NC(=S)NCCCn2ccnc2)cc1 | -2 | 0 | -18 | 20*
CC(C)c1ccccc1NC(=O)c1cnccn1 | -5 | · | 0 | 20*
C[C@H](CO)N1C[C@H](C)[C@@H](CN(C)S(=O)(=O)c2ccccc2)Oc2ccc(NC(=O)c3ccncc3)cc2CC1=O | 5 | 0 | 0 | 3
Clc1nc(NCCN2CCOCC2)nc(NCc2ccccc2)n1 | -6 | 44* | -4 | 1
O=C(O)c1ccc(/C=C2/SC(=S)N(Cc3ccccc3)C2=O)cc1 | 0 | 0 | 2 | -1
Cc1ccc(NC(=O)C(=O)NCC2CCCO2)cc1C (stereo not given) | 1 | 0 | 0 | -2
O=C(C[C@H]1CC[C@H]2[C@@H](COC[C@@H](O)CN2S(=O)(=O)c2ccc(Cl)cc2)O1)NCc1ccc(Cl)c(Cl)c1 | -1 | 0 | 0 | 11
Cc1cccc(NC2=C(NCCO)C(=O)c3ccccc3C2=O)c1 | 0 | 0 | 92* | 2
Cc1noc(C)c1S(=O)(=O)Nc1ccc2c(c1)C(=O)N([C@@H](C)CO)C[C@H](C)[C@H](CN(C)Cc1ccc(Cl)c(Cl)c1)O2 | 1 | 0 | -1 | 3

Screening results from PubChem BioAssay.
